S-ASM inh: human S-ASM enzyme inhibition; P17405; placental ASM, HMU-PC fluorogenic substrate, 60 min; Potency, µM (top dose mostly 57.5 µM), without a hit: at the top dose activity change, negative = inhibition, most hits filed as inhibitors; 340,000 tested, 0.006% active
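qHTS format. ASM enzyme prepared from human placenta hydrolyses the fluorogenic substrate HMU-PC0 (9 uM final) over 60 min at 37 °C after a 10 min compound preincubation.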
TDP1 inh: TDP1 (human) enzyme inhibition | 350,000 tested, 0.28% active | recombinant TDP1, AlphaScreen DNA substrate cleavage | Q9NUW8 | Potency, µM (top dose mostly 130 µM), inactives show at the top dose activity change, negative = inhibition, most hits filed as inhibitors; note: % is set by controls: 0 for no effect and ±100 for the full control effect; nearly all actives have a fitted effect of over 40% in size
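Tdp1 1 nM final; 15 min RT w/ cpd; substrate 15 nM, 5 min; beads 10 ug/ml, 10 min; AlphaScreen read. Neg ctrl: no enzyme.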
Tb PFK inh: inhibitors of T. brucei phosphofructokinase | O15648 | T. brucei PFK, ADP-Glo luminescence | Potency, µM (doses to about 57.5 µM), inactives show at the top dose activity, negative = inhibition, actives largely listed as inhibitors | 330,000 tested, 0.17% active | AID 485367;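 note: 0% = uninhibited 1x PFK enzyme wells and -100% = no-enzyme wells; nearly all actives have a fitted effect of over 60% in size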
Target sequence (O15648 whole entry, looked up): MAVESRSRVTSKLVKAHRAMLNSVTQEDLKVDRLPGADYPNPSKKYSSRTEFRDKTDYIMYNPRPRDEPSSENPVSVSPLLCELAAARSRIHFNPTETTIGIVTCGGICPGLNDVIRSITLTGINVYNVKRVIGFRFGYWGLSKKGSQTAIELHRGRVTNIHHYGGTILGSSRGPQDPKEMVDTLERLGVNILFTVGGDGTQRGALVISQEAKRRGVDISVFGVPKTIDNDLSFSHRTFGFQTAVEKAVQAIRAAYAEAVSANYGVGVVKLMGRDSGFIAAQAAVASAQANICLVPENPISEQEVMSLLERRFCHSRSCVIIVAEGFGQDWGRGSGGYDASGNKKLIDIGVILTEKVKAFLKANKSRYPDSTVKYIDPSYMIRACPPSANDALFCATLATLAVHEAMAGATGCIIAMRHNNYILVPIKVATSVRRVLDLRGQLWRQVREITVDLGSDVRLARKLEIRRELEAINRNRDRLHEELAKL
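Luminescent ADP detection (ADP-Glo, two-step: ATP depletion then ADP-to-ATP conversion for luciferase) reported PFK activity after 45 min room-temperature reaction of 1.25 nM enzyme with 0.5 mM F6P and 0.1 mM ATP at pH 8.0.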
PLK1 PBD block: PLK1 (human) polo-box domain binding inhibition; P53350; Plk1 PBD binding of FITC phosphopeptide, fluorescence polarization; Potency, µM, without a hit: max response, negative = inhibition, hits mostly inhibitors; 360,000 tested, 2.8% active; note: series mostly up to about 57 µM; % is set by controls: 0 for no effect and ±100 for the full control effect; nearly all actives have a fitted effect of over 65% in size
VDR inhibitor: blocks the human vitamin D receptor | P11473 | VDR-SRC2-3 peptide fluorescence polarization, 2 h | Potency, µM, for inactives: max response, negative = inhibition, most hits filed as inhibitors | 400,000 tested, 0.93% active | AID 504847; note: % is set by controls: 0 for no effect and ±100 for the full control effect
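The screen uses fluorescence polarization to detect compounds that interfere with recruitment of the SRC2-3 coactivator peptide to VDR; plates are read after 2 h at room temperature.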
Pin1 inhibitor: inhibitors of human Pin1; Q13526; Pin1 FP peptide displacement, HiFluor488, 10 min; Potency, µM (titrated, usually from 115 µM), for the others: at the highest dose activity, negative = inhibition, hits mostly inhibitors; 390,000 tested, 0.009% active; active = well fitted inhibition curve with a large enough effect in the polarisation, with a control signal flat, not every such curve was filed as active; inconclusive = small, poorly fitted or top-dose-only effect, or effect the other way, or a change in a side signal; inactive = no such curve, though single readings can be large or run the other way; the % refers to the polarisation; note: % is set by controls: 0 for no effect and ±100 for the full control effect
Target sequence (Q13526 whole entry, looked up): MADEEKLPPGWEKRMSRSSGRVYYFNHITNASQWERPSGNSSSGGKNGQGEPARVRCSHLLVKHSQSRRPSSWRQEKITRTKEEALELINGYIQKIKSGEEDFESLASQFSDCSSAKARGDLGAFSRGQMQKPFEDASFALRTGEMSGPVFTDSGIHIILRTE
* hit, by the source's call; [ ] = dose if it differs, or a comment. Compounds with a hit are over-represented: about 3.1% of the library has one in this group of screens. Unless noted, calls come from the whole dose curve; as a rule, active = well fitted curve in the direction sought with a large enough effect; inconclusive = small, poorly fitted or top-dose-only effect, or another doubt; inactive = no such curve, though single readings can be large; an effect the other way counts as inactive or inconclusive. Potency is the fitted concentration of half-maximal effect.

`Cn1c2cc(S(C)(=O)=O)sc2c2cnn(Cc3ccccc3F)c(=O)c21` gave TDP1 inh 1% and Pin1 inhibitor 14%.
COc1cccc(/C=N/NC(=O)CC(=O)NCCc2ccc(OC)c(OC)c2)c1 was read as S-ASM inh 0%, TDP1 inh 0%, Tb PFK inh -3%, PLK1 PBD block 27µM*, VDR inhibitor -14% and Pin1 inhibitor -2%.
`C=C1CCN(C(CC(C)C)C(=O)NCc2ccc(OC)cc2)S(=O)(=O)c2ccccc21` (stereo unspecified) gave TDP1 inh 0%, VDR inhibitor 0% and Pin1 inhibitor 7%.
`Nc1c(-c2nc(-c3ccccc3)cs2)c2ccccn2c1C(=O)c1ccc2c(c1)OCO2` gave TDP1 inh -5%, VDR inhibitor -1% and Pin1 inhibitor inconclusive.
`COc1ccc(Br)cc1S(=O)(=O)N1CCCC1` gave S-ASM inh -3%, TDP1 inh 6%, Tb PFK inh 0%, PLK1 PBD block 3µM*, VDR inhibitor -9% and Pin1 inhibitor -10%.
CN(C)c1ccc(NC(=O)N2CCOCC2)cc1 was read as S-ASM inh 2%, TDP1 inh -5%[56.1 µM], Tb PFK inh -17%, PLK1 PBD block -6%, VDR inhibitor 14µM* and Pin1 inhibitor 3%.
For CCn1c(=S)sc2nc(C)sc21 the results were S-ASM inh 9%, PLK1 PBD block 21µM*, VDR inhibitor inconclusive and Pin1 inhibitor 12%.
For CCOC(=O)c1nn(-c2ccc(C)cc2)c(=O)cc1OCC(=O)Nc1ccc(OC)cc1 the results were S-ASM inh -1%, TDP1 inh 45µM*, Tb PFK inh 5%, PLK1 PBD block -18%, VDR inhibitor -10% and Pin1 inhibitor -7%.
For CC(C)COc1ccc(C(=O)N2CCCCC2CCN2CCOCC2)cc1 (stereo unspecified) the results were TDP1 inh 2%, VDR inhibitor -2% and Pin1 inhibitor -1%.
`CCCNC(=O)Nc1ccc(NC(C)=O)cc1` gave S-ASM inh 6%, TDP1 inh -7%, Tb PFK inh 0%, PLK1 PBD block 11µM*, VDR inhibitor -19% and Pin1 inhibitor 1%.
`CCOc1ccc(NC(=O)CSc2nnc3c(n2)[nH]c2ccc(S(=O)(=O)N4CCCCC4)cc23)cc1` gave VDR inhibitor 10% and Pin1 inhibitor 5%.
Screening Cc1ccc2c(c1)N(CCCC(=O)Nc1cccc(C(F)(F)F)c1)C(=O)CO2 returned S-ASM inh -8%, TDP1 inh -1%, Tb PFK inh -6%, PLK1 PBD block 27µM*, VDR inhibitor inconclusive and Pin1 inhibitor 12%.
`COc1cc(OC)cc(C(=O)NNC(=O)c2ccc(-n3cncn3)c([N+](=O)[O-])c2)c1` gave S-ASM inh 1%, TDP1 inh -8%, Tb PFK inh -4%, PLK1 PBD block 6%, VDR inhibitor 4% and Pin1 inhibitor 1%.
`CCCCc1nc2c(c3c1C[C@H](C)OC3)CN(C(=O)Cc1cccs1)CC2` gave TDP1 inh 9%[12.3 µM].
`Cc1ccccc1N1C(=O)c2cc(N)ccc2N/C1=C\F` gave VDR inhibitor 2%.
Screening COc1cc(NC(=O)c2cccc(Cl)c2)c(OC)cc1NC(=O)CN1CCCCC1 returned S-ASM inh -1%, TDP1 inh 3%, Tb PFK inh 0%, PLK1 PBD block 30µM*, VDR inhibitor -25% and Pin1 inhibitor 13%.
`Cc1cc2c(s1)c1cnn(Cc3ccccc3)c(=O)c1n2C` gave TDP1 inh -1% and Pin1 inhibitor -4%.
C=C(C(C)=O)C(O)c1cccc(OC)c1 (stereo unspecified) was read as TDP1 inh 6% and VDR inhibitor 8%.
For O=C1CCCC2=C1C(c1ccco1)Nc1ccc3ccccc3c12 (stereo unspecified) the results were S-ASM inh inactive, TDP1 inh inconclusive, Tb PFK inh inconclusive, PLK1 PBD block 24µM* and VDR inhibitor 7%.
For O=C(/C=C\c1ccccc1)Nc1ccc(NC(=O)c2ccco2)cc1 the results were S-ASM inh -2%, TDP1 inh 1%, Tb PFK inh 1%, PLK1 PBD block 3.4µM*, VDR inhibitor 20µM* and Pin1 inhibitor 1%.
For O=C(NC1CCCCC1)Oc1cccc2ccccc12 the results were S-ASM inh -2%, TDP1 inh 3%, Tb PFK inh -1%, PLK1 PBD block 24µM*, VDR inhibitor -17% and Pin1 inhibitor 6%.
Screening COc1cccc(C(=O)Nc2nc(-c3ccccc3)c(-c3ccccc3)o2)c1 returned S-ASM inh -3%, TDP1 inh 8%, Tb PFK inh 1%, PLK1 PBD block inconclusive, VDR inhibitor -20% and Pin1 inhibitor 24%.
Screening CCNc1nc(NC(C)(C)C)nc(N2CCCC2)n1 returned S-ASM inh 0%, TDP1 inh -4%[56.1 µM], Tb PFK inh -4%, PLK1 PBD block -2%, VDR inhibitor 20% and Pin1 inhibitor 0%.
For COc1ccccc1NC(=O)CSc1nc2ncccc2[nH]1 the results were S-ASM inh 2%, TDP1 inh 1%, Tb PFK inh 2%, PLK1 PBD block -6%, VDR inhibitor 6% and Pin1 inhibitor 12%.
`O=C(O)c1cccc(Nc2ccncc2[N+](=O)[O-])c1` gave S-ASM inh 0%, Tb PFK inh 5%, PLK1 PBD block 24µM*, VDR inhibitor inconclusive and Pin1 inhibitor -10%.
`COc1c(/C=C2\SC(=Nc3ccccc3Cl)NC2=O)cccc1[N+](=O)[O-]` gave S-ASM inh -20%, TDP1 inh 9%, Tb PFK inh 11%, PLK1 PBD block inconclusive, VDR inhibitor -17% and Pin1 inhibitor 0%.
Screening CCOC(=O)c1nn(-c2ccccc2)c(=O)cc1OCC(=O)Nc1cccc(OC)c1 returned S-ASM inh 3%, TDP1 inh -7%, Tb PFK inh 0%, PLK1 PBD block -11%, VDR inhibitor 2% and Pin1 inhibitor 12%.
`CCCCNc1c2c3c(cccc3n(C)c1=O)C(=O)c1ccccc1-2` gave S-ASM inh -26%, Tb PFK inh 22%, PLK1 PBD block 2.4µM*, VDR inhibitor 1% and Pin1 inhibitor inconclusive.
`O=C(O)c1ccc(-c2ccc(/C=C3\NC(=O)N(Cc4ccc(Cl)cc4)C3=O)o2)cc1Cl` gave S-ASM inh 378%, TDP1 inh inconclusive, Tb PFK inh -11%, PLK1 PBD block 15µM* and VDR inhibitor 79µM*.
For CCSc1nc2c(c(=O)[nH]c(=O)n2C)n1CC(O)COc1ccccc1C (stereo unspecified) the results were S-ASM inh 0%, TDP1 inh 5%, Tb PFK inh -3%, PLK1 PBD block 27µM*, VDR inhibitor -27% and Pin1 inhibitor 4%.
